From PubChem BioAssay AID1159506 (National Center for Advancing Translational Sciences (NCATS), 2015)
Over roughly 59,000 sequences, the read-out has its median near -0.00055; the lowest 2% begin near -2. The sample as a whole holds a higher share of the lowest values than the screen did.

experiment: Identification of proteins required for the processing of the EWS-FLI1 nascent transcript; conditions: TC32 Ewing sarcoma NR0B1-luc vs CMV-luc (EWS-FLI1 target promoter against control promoter), 48 h; screened at 20 nM (by protocol);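 also: robust z of luciferase light less the median z of siRNAs with the same seed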
Summary of the method: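 Three siRNAs per gene, each in a separate well at 20 nM, were transfected into TC32 cells bearing either reporter construct. Luminescence was measured two days on, and per-gene comparison relied on seed-corrected Z values.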

In order of rising seed-corrected z-score:
1. UGGAGUAUGAGUCCCAUUC against MTPAP  -15.6
2. AAAACGAUCAAAAUCUGUC against RPL14P1  -3.16
3. UACAGUAGCACUGCCCUGU against LAMA5  -2.69
4. AAAGUUACUCUUCCAAACC against POC1A  -2.67
5. UCAGUUUCCUCGCCGACUC against SH3BP5L  -2.66
6. AUAAGACUGACCUUGGUUG against TFCP2L1  -2.59
7. UGCAGGUUCAGCUUGUCUG against LGALS2  -2.58
8. AAAUCUGCACUCUUGGUCA against RGS11  -2.54
9. UAGUUGAGAAGGUCGAAGU against SF3B5  -2.5
10. AUGGUAGACACCUUAGUUC against RPL7P23  -2.39
11. ACAGGGACUUGAACUGGGC against IFNL3  -2.31
12. UCAGGUGCUCCAAGUACUG against TMEM201  -2.21
13. UCUCCUUUUAGCAUGAUCC against SNRPE  -2.15
14. AUGGGUCUCAUGCUCCUCU against TMEM74B  -2.13
15. AUCUUGGUGAUUUCGCGGC against NDN  -2.11
16. UGCUUCAACAAAUCGGGCC against C7orf57  -2.05
17. UUGGGUGUCAGCAGUACUG against PRRC2A  -2.05
18. UCAGUAGCAACUGCCCUUU against MGAT4EP  -2.02
19. AAUCGCAUUGUUCAUGUCC against OR6K3  -1.67
20. UUCAGCAUCACGAACAUCC against SRSF10  -1.61
21. AAUUGUCCAACAUCAACGA against METTL2A  -1.52
22. UUCGUUAUCAAUGCAGUAG against TUBB4B  -1.5
23. UACAGUACAAGUAUGAGCU against CYB561D2  -1.33
24. UCCUUGCAAAUCUCCGACC against LTBP3  -1.01
25. UACUGAGGACCUUUCGUUC against SPATA21  -0.926
26. UCUAGGAGCAGCGCAACUG against ANKRD29  -0.882
27. UCAGGUAUCUGAGAAUCUC against APOBEC3B  -0.83
28. UUCAUCUCCACAAUCACCG against MAG  -0.753
29. UUCUUUCUCACGGUCACUC against LOC728445  -0.746
30. UGCUUAACCACAGAAGCUG against ADSL  -0.731
31. UCUGCACUUGUCAAUAUCC against MED10  -0.53
32. AAUGAGACGACGGAUGAAC against C19orf25  -0.471
33. UGAGGUUAGAGCACUGCAC against CCDC87  -0.47
34. UUGAGUCCAAUGUCCACUC against TBC1D9B  -0.454
35. UUGGUUCCAUUGUAGGUCU against TSPAN3  -0.422
36. UGAUUGCAGAUGAUGAUCC against VHLL  -0.39
37. UGUAGUACACUCUUGUUCU against GOLGA8G  -0.318
38. UUCUUUUUGUCCAAACUCU against SLC25A25  -0.247
39. AUAUUUCAUAUAGGCGAUG against PLA2G10  -0.215
40. UUAUGUCUCAUGAGUCGGU against ZNF548  -0.149
41. AAACCUAUUAACUUCAAGC against CHKA  -0.134
42. UUGAUUUUCUCCUCCAUCC against JAKMIP1  -0.126
43. UCUUGGUCCUCUGGCAGUC against TMEM116  -0.118
44. UCGUUUACCAAACAGUUUC against BTK  -0.0928
45. UAGGUCGAAAGAACUCAGC against PEX3  -0.0828
46. AAUUCACAUGUUGUAAUCC against STRADBP1  -0.053
47. UUACUGACAGUAUUUCACU against C10orf67  -0.0381
48. AGUAUAUCACACUUGAUCC against COL4A4  -0.00727
49. AUCGAUUCCAUUUCAAGGC against SERHL  0.0431
50. UAAAUUUGCAUGAAGGUGU against TMEM179  0.108
51. UAUGGAGAGAGAAUAACUG against SDHC  0.151
52. AACCGAAGGAGAUUCCUGG against C8orf49  0.161
53. UUUUAUUCGAAAUUCUGCA against ITGB1BP1  0.195
54. ACAUUGGUACCUGUCAUCC against GLYCTK  0.203
55. AAGCCGAAAAUUGAUCUGC against GLDC  0.214
56. UCCACGUCAAAUUUAUCCC against SPAG1  0.232
57. AAGGUAAACGAUUAAAUUG against LAMTOR3  0.248
58. AAAGUUACGCACCCAAUUG against GBA  0.249
59. UAAGUUCUUAGAGUUUUGG against TP53TG3  0.271
60. AAGGUAAACAUGUUCUCGC against TARSL2  0.287
61. UUCUAGAUAAUAACUCUCC against CCDC47  0.297
62. UUCUCGAUUAAGAAGUUUC against C18orf21  0.33
63. AAAGUUGAGGGUAGCACUC against AP5B1  0.334
64. AGCAGCAUCAUUCUCAUGU against LOXL4  0.376
65. UUUGUUCUGGAUGCCCUGC against WARSP1  0.407
66. UCACUAAUAGGAUCUUCGC against RAB3GAP1  0.413
67. UUAGAUACAGGUAUGAACA against OR4C45  0.478
68. UUAAUGAAUCUACAGUCCG against OTOR  0.51
69. AUUCGAAUUAGGUAUUGGG against MAK16  0.538
70. AAACCGAUAAGAACUGAGA against TMEM41A  0.54
71. AAAUAAAACGUACAAAUAC against SCRT1  0.713
72. UAACAUAAUUAUAACCUCC against ZNF716  0.757
73. UUAGUUCCCAAGUACUAUC against CHD9  0.856
74. UGACUGUCUUGCGUAUUUC against TTC21A  0.856
75. UUCAGCACCACGCAGUUGC against C12orf65  0.924
76. UGGAUAGCGGUCCUCAUCC against IL17C  1
77. UUUGUUCCAAGGCAUUCAC against CCDC129  1.07
78. UAUCCUGUAAGUUGUGGGC against TEX28  1.15
79. UUUCCUAUUCACAAGAGCG against FHIT  1.2
80. UAUUGACCACAAUCGAGGC against PIGX  1.23
81. UCUUUGCUAGGUAAAAAGC against PRUNE  1.32
82. AAAAUAUAGAUAUCUAUGC against GADD45B  1.35
83. AAGGUUUUCCGAGUAACUC against LYZL6  1.38
84. AAGCGGGAUGAAGAAAUCC against GSX2  3.22
